# Reference: the antibiotic and cytotoxicity screens of Wong et al. (2023)
# Out of some 39,000 compounds screened, about 1,500 (3.8%) were called active. For the sample, actives were picked, then their nearest neighbours and some compounds at random.
# Tested on: HSkMC (human skeletal muscle cells)
# Assay: cytotoxicity call (relative viability < 0.9)
# Details: 10 µM
row,Compound,cytotoxicity call
1,CC1COC2=C1C(=O)C(=O)c1c2ccc2c1CCCC2(C)C (stereo not given),active
2,C[C@@H]1CN([C@H](C)CO)C(=O)c2cc(NC(=O)CCN3CCOCC3)ccc2O[C@H]1CN(C)Cc1ccncc1,inactive
3,C[C@H]1CCCCO[C@H](CN(C)Cc2ccc(Cl)c(Cl)c2)[C@@H](C)CN([C@@H](C)CO)C(=O)c2cc(NC(=O)Cc3ccccc3)ccc2O1,inactive
4,C[C@@H]1CN([C@H](C)CO)C(=O)c2cc(NC(=O)Cc3cn(C)c4ccccc34)ccc2O[C@H]1CN(C)C(=O)Nc1ccc(C(F)(F)F)cc1,inactive
5,C[C@@H]1CCCCO[C@@H](CN(C)C(=O)C2CCCCC2)[C@@H](C)CN([C@H](C)CO)C(=O)c2cc(NS(=O)(=O)c3ccc(Cl)cc3)ccc2O1,active
6,COc1ccc(NC(=O)N(C)C[C@@H]2Oc3ccc(NS(=O)(=O)c4c(C)noc4C)cc3CC(=O)N([C@H](C)CO)C[C@H]2C)cc1,inactive
7,C[C@@H]1CN([C@@H](C)CO)C(=O)c2cccc(NC(=O)CCCCCC(=O)Nc3ccccc3N)c2O[C@H]1CN(C)Cc1ccc(Cl)c(Cl)c1,inactive
8,CO[C@H]1O[C@H](CO)[C@@H](OC(=O)Nc2cccc(F)c2)[C@H](OC(=O)Nc2ccccc2-c2ccccc2)[C@@H]1OC(=O)Nc1ccccc1-c1ccccc1,active
9,Cc1noc(C)c1S(=O)(=O)Nc1ccc2c(c1)C(=O)N([C@H](C)CO)C[C@H](C)[C@@H](CN(C)S(=O)(=O)c1ccccc1)O2,inactive
10,C[C@@H]1CCCCO[C@@H](CN(C)C(=O)Nc2cccc3ccccc23)[C@H](C)CN([C@H](C)CO)C(=O)c2cc(NS(=O)(=O)c3cccs3)ccc2O1,inactive
11,C[C@H]1CCCCO[C@H](CN(C)Cc2ccc3c(c2)OCO3)[C@@H](C)CN([C@@H](C)CO)C(=O)c2cc(NC(=O)Nc3cccc4ccccc34)ccc2O1,inactive
12,COCC#Cc1cnc2c(c1)C(=O)N([C@H](C)CO)C[C@H](C)[C@H](CN(C)C(=O)Nc1ccccc1OC)O2,inactive
13,O=c1cc(O)nc[nH]1,inactive
14,C[C@H](CO)N1C[C@H](C)[C@@H](CN(C)Cc2ccc(Oc3ccccc3)cc2)Oc2ccc(NC(=O)Nc3ccc(C(F)(F)F)cc3)cc2C1=O,active
15,C[C@H]1CN([C@@H](C)CO)C(=O)c2cccc(NS(=O)(=O)c3cccs3)c2O[C@@H]1CN(C)Cc1ccc(Oc2ccccc2)cc1,inactive
16,COc1cccc(CNC(=O)c2cc3c(c(-c4cccc(-c5ccc(C#N)cc5)c4)n2)[C@@H](CCO)N([S@](=O)C(C)(C)C)C3)c1,active
17,C#CC1(O)CCC2C3CCC4=CC(=O)CCC4C3CCC21C (stereo not given),inactive
18,Cc1noc(C)c1NC(=O)N(C)C[C@H]1Oc2c(NC(=O)Nc3ccc(C(F)(F)F)cc3)cccc2C(=O)N([C@H](C)CO)C[C@@H]1C,inactive
19,C[C@H](CO)N1C[C@H](C)[C@H](CN(C)S(C)(=O)=O)Oc2ccc(NC(=O)C3CCCCC3)cc2CC1=O,inactive
20,O=C(C[C@H]1CC[C@H]2[C@@H](COC[C@@H](O)CN2C(=O)c2cccnc2)O1)NCc1ccc(-c2ccccc2)cc1,inactive
21,C[C@H]1CCCCO[C@@H](CN(C)Cc2ccc(C(F)(F)F)cc2)[C@@H](C)CN([C@@H](C)CO)C(=O)c2cc(NC(=O)c3ccccc3)ccc2O1,active

row,Compound,cytotoxicity call
1,COc1ccc(CN(C)C[C@@H]2Oc3ccc(NC(=O)C4CC4)cc3CC(=O)N([C@H](C)CO)C[C@@H]2C)cc1,inactive
2,C[C@H]1CN([C@@H](C)CO)C(=O)c2cc(NS(=O)(=O)c3ccc(Cl)cc3)ccc2O[C@H]1CN(C)Cc1ccc(Oc2ccccc2)cc1,active
3,COc1cccc(NC(=O)N(C)C[C@@H]2Oc3cc(C#Cc4ccncc4)ccc3S(=O)(=O)N([C@H](C)CO)C[C@@H]2C)c1,inactive
4,CC(/C=C/C(=O)NO)=C\c1ccccc1OCc1cn(-c2cccc(N(S(=O)(=O)c3ccc(C)cc3)S(=O)(=O)c3ccc(C)cc3)c2)nn1,active
5,COc1ccccc1C#Cc1ccc2c(c1)O[C@@H](CN(C)Cc1cccnc1)[C@H](C)CN([C@H](C)CO)S2(=O)=O,active
6,CN1CCN(C(=O)C[C@H]2CC[C@@H]3[C@H](COC[C@@H](O)CN3C(=O)Nc3ccc4c(c3)OCO4)O2)CC1,inactive
7,Cc1noc(C)c1S(=O)(=O)N(C)C[C@@H]1OCCCC[C@@H](C)Oc2ccc(NC(=O)Nc3ccccc3)cc2C(=O)N([C@H](C)CO)C[C@H]1C,inactive
8,Cc1ccc(S(=O)(=O)Nc2ccc3c(c2)C(=O)N([C@@H](C)CO)C[C@H](C)[C@@H](CN(C)C(=O)Nc2cccc4ccccc24)OCCCC[C@@H](C)O3)cc1,inactive
9,C[C@@H]1CN([C@@H](C)CO)C(=O)Cc2cc(NC(=O)Cc3ccccc3)ccc2O[C@H]1CN(C)Cc1ccc(Cl)c(Cl)c1,inactive
10,C[C@@H]1CN([C@@H](C)CO)C(=O)Cc2cc(NC(=O)Nc3ccc(C(F)(F)F)cc3)ccc2O[C@@H]1CN(C)Cc1ccc(-c2ccccc2)cc1,active
11,COc1ccccc1CN1C[C@@H](C)[C@H](OC)CN(C)C(=O)c2cc(NC(=O)Nc3ccccc3OC)ccc2OC[C@H]1C,inactive
12,Cc1ccc(S(=O)(=O)Nc2ccc3c(c2)CC(=O)N([C@H](C)CO)C[C@H](C)[C@H](CN(C)Cc2ccc(Oc4ccccc4)cc2)O3)cc1,inactive
13,COc1ccc(S(=O)(=O)Nc2ccc3c(c2)C(=O)N([C@@H](C)CO)C[C@H](C)[C@H](CN(C)Cc2ccc(C(=O)O)cc2)OCCCC[C@H](C)O3)cc1,inactive
14,C[C@@H]1CCCCO[C@@H](CN(C)S(=O)(=O)c2cccs2)[C@@H](C)CN([C@@H](C)CO)C(=O)c2cc(NC(=O)Nc3ccccc3)ccc2O1,inactive
15,O=C(C[C@H]1CC[C@@H](NC(=O)Cc2ccccn2)[C@@H](CO)O1)NCCCN1CCOCC1,inactive
16,C[C@@H]1CCCCO[C@@H](CN(C)C(=O)C2CCCCC2)[C@@H](C)CN([C@H](C)CO)C(=O)c2cc(NC(=O)Nc3ccc(C(F)(F)F)cc3)ccc2O1,inactive
17,C[C@@H]1CN([C@H](C)CO)C(=O)c2cc(NC(=O)Nc3cccc4ccccc34)ccc2O[C@@H](C)CCCCO[C@H]1CN(C)Cc1ccc2c(c1)OCO2,inactive
18,COC(=O)c1ccc(O)cc1,inactive
19,CCc1nnc(SCC(=O)O)n1N,inactive
20,C[C@@H]1CN([C@@H](C)CO)S(=O)(=O)c2ccc(C#Cc3ccccc3)cc2O[C@H]1CN(C)C(=O)Cc1ccccn1,inactive
21,C[C@@H]1CN([C@H](C)CO)S(=O)(=O)c2ccc(-c3ccccc3F)cc2O[C@H]1CN(C)Cc1cncnc1,inactive
